Legend:
Conditions in all cases: Compound Concentration (nM):1000
PDGFRB = system: PDGFRB
PDPK1 = system: PDPK1
PFCDPK1(P.falciparum) = system: T1, PFCDPK1(P.falciparum)
T1 construct: gene CDPK1

PFPK5(P.falciparum) = system: T2, PFPK5(P.falciparum)
T2 construct: gene MAL13P1.279

PFTAIRE2 = system: T3, PFTAIRE2
T3 construct: gene CDK15

PFTK1 = system: T4, PFTK1
T4 construct: gene CDK14

PHKG1 = system: PHKG1
PHKG2 = system: PHKG2
PIK3C2B = system: PIK3C2B
PIK3C2G = system: PIK3C2G
PIK3CA(C420R) = system: PIK3CA(C420R)
PIK3CA(E542K) = system: PIK3CA(E542K)
PIK3CA(E545A) = system: PIK3CA(E545A)
PIK3CA(E545K) = system: PIK3CA(E545K)
PIK3CA(H1047L) = system: PIK3CA(H1047L)
PIK3CA(H1047Y) = system: PIK3CA(H1047Y)
PIK3CA(I800L) = system: PIK3CA(I800L)
PIK3CA(M1043I) = system: PIK3CA(M1043I)
PIK3CA(Q546K) = system: PIK3CA(Q546K)
PIK3CA = system: PIK3CA
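Also: KINOMEscan scanMAX binding as percent activity remaining versus control; lower means stronger binding.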

Row | Compound | Percent Control (PDGFRB) [%] | Percent Control (PDPK1) [%] | Percent Control (PFCDPK1(P.falciparum)) [%] | Percent Control (PFPK5(P.falciparum)) [%] | Percent Control (PFTAIRE2) [%] | Percent Control (PFTK1) [%] | Percent Control (PHKG1) [%] | Percent Control (PHKG2) [%] | Percent Control (PIK3C2B) [%] | Percent Control (PIK3C2G) [%] | Percent Control (PIK3CA(C420R)) [%] | Percent Control (PIK3CA(E542K)) [%] | Percent Control (PIK3CA(E545A)) [%] | Percent Control (PIK3CA(E545K)) [%] | Percent Control (PIK3CA(H1047L)) [%] | Percent Control (PIK3CA(H1047Y)) [%] | Percent Control (PIK3CA(I800L)) [%] | Percent Control (PIK3CA(M1043I)) [%] | Percent Control (PIK3CA(Q546K)) [%] | Percent Control (PIK3CA) [%]
1 | CC(C)COC(=O)c1ccc2c(c1)/C(=C/Nc1ccc(S(N)(=O)=O)cc1)C(=O)N2 [GW416981X] | 57 | 55 | 71 | 100 | 75 | 89 | 100 | 54 | 100 | 97 | 100 | 100 | 100 | 100 | 100 | 100 | 100 | 87 | 100 | 100
2 | NS(=O)(=O)c1ccc(N/N=C2\C(=O)Nc3ccc(C(=O)NCCc4c[nH]cn4)cc32)cc1 [GW300660X] | 100 | 97 | 69 | 78 | 100 | 100 | 100 | 71 | 100 | 86 | 100 | 100 | 100 | 100 | 98 | 100 | 98 | 81 | 100 | 100
3 | NS(=O)(=O)c1ccc(N/N=C2\C(=O)Nc3ccc(-c4cnco4)cc32)cc1 [GW276655] | 57 | 82 | 93 | 95 | 60 | 94 | 100 | 81 | 86 | 96 | 81 | 89 | 98 | 89 | 94 | 87 | 91 | 87 | 97 | 96
4 | COc1ccc2[nH]c3c4[nH]c5ccc(OC)cc5c4c4c(c3c2c1)C(=O)NC4=O [GW296115X] | 0.1 | 25 | 29 | 82 | 91 | 85 | 12 | 52 | 94 | 76 | 90 | 92 | 100 | 84 | 74 | 89 | 93 | 95 | 91 | 91
5 | CCc1ccc(Oc2nccc(-c3c(-c4ccc(F)cc4)ncn3C3CCNCC3)n2)cc1 [SB-242719] | 81 | 86 | 66 | 87 | 93 | 86 | 90 | 72 | 100 | 93 | 81 | 98 | 87 | 92 | 63 | 81 | 91 | 100 | 90 | 92
6 | COc1cc(C=NNc2ncnc3c2cnn3-c2ccccc2)ccc1O [GW513184X] | 40 | 100 | 100 | 100 | 100 | 91 | 100 | 100 | 71 | 100 | 78 | 100 | 76 | 100 | 100 | 62 | 100 | 59 | 100 | 78
7 | COc1cc(/C=N/Nc2ncnc3[nH]ncc23)ccc1O [GW578748X] | 38 | 83 | 18 | 100 | 96 | 100 | 100 | 88 | 72 | 51 | 97 | 63 | 82 | 59 | 18 | 84 | 51 | 43 | 62 | 82
8 | O=C(Nc1n[nH]c2nc(-c3ccc(O)cc3)c(Br)cc12)C1CC1 [SB-725317] | 3.4 | 100 | 32 | 100 | 92 | 84 | 100 | 100 | 100 | 100 | 92 | 100 | 100 | 100 | 100 | 93 | 100 | 100 | 100 | 100
9 | COc1cc(N2CCN(C(C)C)CC2)ccc1Nc1nc(Nc2ccc(F)cc2C(=O)NC[C@@H](O)CO)c2cc[nH]c2n1 [GSK1392956A] | 100 | 91 | 94 | 74 | 100 | 100 | 29 | 39 | 100 | 96 | 99 | 100 | 100 | 95 | 100 | 83 | 97 | 97 | 100 | 100
10 | CN(C)c1cc2c(Nc3ccc4c(cnn4Cc4ccccc4)c3)ncnc2cn1 [GW282974X] | 98 | 100 | 32 | 94 | 79 | 100 | 91 | 83 | 35 | 89 | 83 | 90 | 95 | 67 | 88 | 70 | 76 | 97 | 85 | 89
